For 40 molecules, growth results are on record in PubChem BioAssay (NCI).

Where “and” joins values, the source holds several entries; their conditions need not be identical. Equal values may be shown once. This is part of a sample that, as a whole, favours compounds with a hit. Of some 83,000 tested, about 20% had one in any assay.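 Treatment: one concentration, 48 hours, 96-well format. Scoring: percent growth, with anything below 10 considered active.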 Calls of active or inactive are those of the source.

This assay has as its system MDA-MB-468 breast. Put plainly: NCI-60 one-dose screen, 48 h (100 = growth as untreated, 0 = no growth, -100 = all killed). The note with it: 10 µM unless noted.
Regarding `COc1ccc2sc3cccc(NCCN(C)C)c3c(=O)c2c1`, the growth is 52.3% (inactive) and -82% (active).
On to `O=Cc1ccccc1C(=O)O`, for which the growth was -6.83% (active).
The figure for `CSc1nc(N)c2c(n1)N(C)C=NS2(=O)=O` is 107% (inactive); for `COc1cc([C@@H]2c3cc4c(cc3C(O[C@@H]3O[C@@H]5CO[C@@H](c6cccs6)OC5[C@H](O)[C@H]3O)C3COC(=O)[C@@H]32)OCO4)cc(OC)c1O` (stereo not given in full) it is -58.9% (active); for `CCOC(=O)c1c2c(c(C)n1Cc1ccccc1)-c1nc(N)ncc1CC2` it is 100% (inactive).
The figure for `CC1(C)CC[C@]2(C(=O)O)CC[C@]3(C)C(=CCC4[C@@]5(C)C[C@@H](O)[C@@H]6OC(c7ccccc7O)OC[C@@]6(C)C5CC[C@]43C)C2C1` (stereo not given in full) is 69.4% (inactive); for `O=C(Oc1ccccc1[N+](=O)[O-])C1CCCN1C(=O)OCc1ccccc1` (stereo not given) it is 97.3% (inactive); for `O=C(NNc1nc2cc(F)c(F)cc2n2cccc12)c1cccnn1` it is -11.1% (active).
As for `COc1cc(OC)c(/C=C/c2c3ccccc3cc[n+]2C)c(OC)c1`, the growth was -26.5% (active).
As to `CCOc1ccc(-c2nonc2NC(=O)c2cccc(C)c2)cc1OCC`, the growth was 2.82% (active).
On to `CCCCCCCCCCCCc1ccc([N+](CC)(CC)CC)cc1`, for which the growth is -5.49% (active).
`O=C(CCN1CCCC1)Nc1ccc2c(Nc3ccc(Br)cc3)c3ccccc3nc2c1`: the growth was 39.5% (inactive).
Turning to `O=C(CCN1C(=O)c2ccccc2C1=O)Nc1ccc(Cl)cc1`, the growth was 116% (inactive).
The figure for `Oc1cc(Nc2ccnc3cc(Cl)ccc23)c2ncccc2c1` is 47.4% (inactive); for `COc1ccc(-c2nc(C(Cl)Cl)nc3cc(-c4ccccc4)nn23)cc1` it is -55.8% (active).
The figure for `COc1ccc(/C=C2\COc3ccc(O)c(O)c3C2=O)cc1OC` is -22.8% (active).
The figure for `C=C1C(=O)O[C@H]2[C@H]1CC/C(Cn1cc(-c3ccccc3C(F)(F)F)nn1)=C\CC[C@@]1(C)O[C@@H]21` is -56.1% (active); for `CCOC(=O)CC(c1ccccc1)C(C#N)c1ccccc1` (stereo not given) it is 101% (inactive).
With `COCCN(C(=O)Cc1cccs1)C(C(=O)NCc1ccc(OC)cc1)c1ccc(C(C)C)cc1` (stereo not given), the growth was 90.7% (inactive).
As for `COc1ccc(-c2nc3c(ncc4ccc(=O)[nH]c43)s2)cc1`, the growth was 62.9% (inactive).
The figure for `Nc1c(C(=O)Nc2ccncc2)sc2nc3c(cc12)CCCCCC3` is 87.8% (inactive); for `O=C(N/N=C\c1ccc(Cl)cc1Cl)c1ccncc1` it is 110% (inactive).
In the case of `C#CCOc1ccccc1C(OC(=O)c1ccccc1)C(=O)NC(C)(C)C(C)(C)C` (stereo not given), the growth was 80.5% (inactive).
Turning to `Cn1cnc2nc(Cl)nc(Cl)c21`, the growth is 21.7% (inactive).
Regarding `O=C(Nc1cccc(-n2cc(-c3ccncc3)c(-c3ccc(Cl)c(O)c3)n2)c1)Nc1cc(C(F)(F)F)cc(C(F)(F)F)c1`, the growth was -23.9% (active).
Take `C=CCn1c(SCC(=O)Nc2ccc(C(=O)/C=C/c3ccc(Cl)cc3)cc2)nnc1-c1ccc(Br)cc1`: the growth was 79.1% (inactive).
The figure for `O=C1CCCc2nc(Nc3ccc(S(=O)(=O)Nc4ccc([N+](=O)[O-])cc4)cc3)ncc21` is 99.8% (inactive); for `O=CN1N=C(c2ccc3c(c2)OCO3)CC1c1cccc(Nc2ccnc3cc(C(F)(F)F)ccc23)c1` (stereo not given) it is 47.1% (inactive).
As to `COc1ccc2nc3cc([N+](=O)[O-])ccc3c(NNc3ccccc3)c2c1`, the growth was 58.3% (inactive).
Regarding `Clc1ccc(N2N=C(c3cccc(Nc4ccncc4)c3)CC2c2ccc3c(c2)OCO3)cc1` (stereo not given), the growth was 62.1% (inactive).
With `NC(=O)NC1(C(=O)O)CCCC1`, the growth is 119% (inactive).
Turning to `COC1(OC)C2(Cl)C(Cl)=C(Cl)C1(Cl)C1COCC12` (stereo not given), the growth is 87% (inactive).
On to `COc1ccc(-c2nc(-c3nc4ccc(OC)cc4[nH]3)cc3c2[nH]c2ccccc23)cc1`, for which the growth is 59.6% (inactive).
In the case of `NC1=NN=C2N(N)C(=O)c3cnn(-c4ccccc4)c3N2c2nc(-c3ccccc3)cc(-c3ccccc3)c21`, the growth was 110% (inactive).
In the case of `CC(=O)c1cc2c(N)c(C(=O)Nc3cccc4ccccc34)sc2nc1C`, the growth was 4% (active).
The figure for `COC(=O)c1cccc(NC(=O)c2ccc(-c3cccc(N)c3)o2)c1` is 99.7% (inactive).
As for `COc1ccc2nc(NC(=O)CN3CCn4c(nnc4C(F)(F)F)C3)sc2c1`, the growth is 84.5% (inactive).
The figure for `CC(=O)Oc1ccccc1C(=O)Nc1ccc(C(=O)/C=C/c2ccncc2)cc1` is 4.04% (active); for `CCOc1cccc(/C=N/NC(=O)C(=O)Nc2cccc(C(F)(F)F)c2)c1O` it is 1.46% (active); for `C[n+]1cc2cc(C(N)=O)[nH]c3c(=N)c(Cl)c(N)c1c23` it is 53.3% (inactive).
